Test in all cases: DAPPL (digital affinity profiling via proximity ligation, sequencing); 10 mM Tris-HCl pH 7.5, 50 mM NaCl, 1 mM DTT, 4% glycerol, room temperature, 30 min; GST-TFs on glutathione beads, 16-mer random dsDNA library, 0.1% formaldehyde crosslink after washing; high values mean tight binding
The target of assay [1] is T1, FEV (Homo sapiens, UniProt Q99581 1-238).
T1 sequence: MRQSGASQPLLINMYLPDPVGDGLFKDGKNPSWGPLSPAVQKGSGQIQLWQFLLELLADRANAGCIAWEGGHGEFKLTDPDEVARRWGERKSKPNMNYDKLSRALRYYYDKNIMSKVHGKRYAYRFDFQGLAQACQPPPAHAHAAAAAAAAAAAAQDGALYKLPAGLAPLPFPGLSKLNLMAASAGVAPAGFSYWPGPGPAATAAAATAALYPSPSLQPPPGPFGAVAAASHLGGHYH
The conditions noted are these: protein: recombinant; tags: N-terminal GST; dsDNA, one strand shown. A digest of the protocol: (§1)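 Pools of DNA-barcoded human transcription factors, expressed in yeast as GST fusions on glutathione beads and combined with a tag-only sample, were incubated with 200 nmole of a 16-mer random double-stranded DNA library. Incubation took 30 min at room temperature in Tris/NaCl/DTT/glycerol buffer and was followed by washing, 0.1% formaldehyde crosslinking, proximity ligation (BsaI/T4 ligase, 1 h, 37 °C), PCR amplification and sequencing on an Illumina NextSeq500. Binding signal is the ratio of a hexamer's read frequency for a factor to its frequency for the tag-only sample.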

Assay [2] addresses ETV5 (Homo sapiens, UniProt P41161 1-510). Conditions: protein: recombinant; tags: N-terminal GST; dsDNA, one strand shown. A digest of the protocol: as §1
The target in assay [3] is HSF1 (Homo sapiens, UniProt Q00613 1-529). Conditions: protein: recombinant; tags: N-terminal GST; chain copies: 3; dsDNA, one strand shown. A digest of the protocol:
as §1

Assay [4] concerns the target T2, SPIC (Homo sapiens, UniProt Q8N5J4 1-248).
T2 sequence: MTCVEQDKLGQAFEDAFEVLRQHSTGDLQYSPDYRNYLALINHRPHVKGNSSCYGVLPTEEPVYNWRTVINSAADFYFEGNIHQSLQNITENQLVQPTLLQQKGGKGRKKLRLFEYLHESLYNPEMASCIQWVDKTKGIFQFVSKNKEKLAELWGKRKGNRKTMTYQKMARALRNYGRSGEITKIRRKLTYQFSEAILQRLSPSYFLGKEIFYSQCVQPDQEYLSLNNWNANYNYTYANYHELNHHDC
Conditions: protein: recombinant; tags: N-terminal GST; dsDNA, one strand shown. A digest of the protocol:
as §1

The target of assay [5] is ELF4 (Homo sapiens, UniProt Q99607 1-663). Conditions: protein: recombinant; tags: N-terminal GST; dsDNA, one strand shown. A digest of the protocol:
as §1

Assay [6] concerns the target T3, ELK4 (Homo sapiens, UniProt P28324-2 1-405).
T3 sequence: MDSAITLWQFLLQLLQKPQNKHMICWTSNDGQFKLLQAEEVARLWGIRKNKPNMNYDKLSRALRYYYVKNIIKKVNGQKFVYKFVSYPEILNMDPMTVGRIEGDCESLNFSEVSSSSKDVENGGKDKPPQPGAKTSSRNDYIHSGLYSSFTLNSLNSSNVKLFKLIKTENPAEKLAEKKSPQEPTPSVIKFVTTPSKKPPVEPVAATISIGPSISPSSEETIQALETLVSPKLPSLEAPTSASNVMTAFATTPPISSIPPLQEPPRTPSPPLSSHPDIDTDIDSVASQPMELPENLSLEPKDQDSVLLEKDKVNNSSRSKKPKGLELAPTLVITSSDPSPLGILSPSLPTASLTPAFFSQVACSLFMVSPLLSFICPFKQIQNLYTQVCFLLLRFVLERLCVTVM
The conditions noted are these: protein: recombinant; tags: N-terminal GST; dsDNA, one strand shown. In outline:
as §1

Assay [7] concerns the target T4, ETV2 (Homo sapiens, UniProt O00321 1-342).
T4 sequence: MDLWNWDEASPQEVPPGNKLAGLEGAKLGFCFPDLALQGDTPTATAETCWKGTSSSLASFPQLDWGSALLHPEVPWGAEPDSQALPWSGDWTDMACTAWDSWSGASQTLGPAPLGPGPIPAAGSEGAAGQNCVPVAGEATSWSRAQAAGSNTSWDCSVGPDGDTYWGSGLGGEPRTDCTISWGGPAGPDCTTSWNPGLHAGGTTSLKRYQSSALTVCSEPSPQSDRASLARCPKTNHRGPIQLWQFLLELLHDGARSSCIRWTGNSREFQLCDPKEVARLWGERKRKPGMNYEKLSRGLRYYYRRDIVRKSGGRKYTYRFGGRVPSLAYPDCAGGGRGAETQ
Conditions: protein: recombinant; tags: N-terminal GST; dsDNA, one strand shown. A digest of the protocol:
as §1

Assay [8] deals with T5, ELF3 (Homo sapiens, UniProt P78545 1-371).
T5 sequence: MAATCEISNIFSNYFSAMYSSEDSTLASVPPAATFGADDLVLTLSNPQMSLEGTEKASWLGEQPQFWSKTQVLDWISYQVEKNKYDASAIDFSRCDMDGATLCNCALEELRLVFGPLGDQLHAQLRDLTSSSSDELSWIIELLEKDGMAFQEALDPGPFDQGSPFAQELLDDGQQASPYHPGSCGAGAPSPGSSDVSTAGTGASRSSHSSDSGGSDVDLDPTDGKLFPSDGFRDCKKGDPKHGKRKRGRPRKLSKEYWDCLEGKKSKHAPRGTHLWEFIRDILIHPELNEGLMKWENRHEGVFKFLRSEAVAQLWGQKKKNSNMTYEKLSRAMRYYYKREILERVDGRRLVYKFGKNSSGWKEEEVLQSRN
Conditions: protein: recombinant; tags: N-terminal GST; dsDNA, one strand shown. In outline:
as §1

In assay [9] the target is CRX (Homo sapiens, UniProt O43186 1-299). Conditions: protein: recombinant; tags: N-terminal GST; dsDNA, one strand shown. In outline:
as §1

Assay [10] concerns the target ETV1 (Homo sapiens, UniProt P50549 1-477). Conditions: protein: recombinant; tags: N-terminal GST; dsDNA, one strand shown. In outline:
as §1

Assay [11] addresses T6, ERF (Homo sapiens, UniProt P50548 1-548).
T6 sequence: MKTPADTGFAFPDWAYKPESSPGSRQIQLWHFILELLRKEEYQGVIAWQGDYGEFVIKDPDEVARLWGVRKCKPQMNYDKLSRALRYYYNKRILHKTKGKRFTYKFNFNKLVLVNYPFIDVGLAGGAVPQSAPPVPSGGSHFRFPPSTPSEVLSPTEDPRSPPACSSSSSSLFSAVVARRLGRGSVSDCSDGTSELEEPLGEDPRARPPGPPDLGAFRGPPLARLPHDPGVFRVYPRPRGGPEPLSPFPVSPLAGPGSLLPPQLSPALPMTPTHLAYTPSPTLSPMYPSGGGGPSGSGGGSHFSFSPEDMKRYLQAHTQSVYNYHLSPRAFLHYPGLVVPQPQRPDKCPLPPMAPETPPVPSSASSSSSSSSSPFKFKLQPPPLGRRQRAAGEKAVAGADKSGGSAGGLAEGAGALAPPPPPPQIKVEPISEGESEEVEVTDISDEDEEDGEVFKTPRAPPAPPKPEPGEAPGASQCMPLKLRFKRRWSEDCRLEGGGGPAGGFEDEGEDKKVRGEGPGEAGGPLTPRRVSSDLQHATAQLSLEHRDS
The conditions noted are these: protein: recombinant; tags: N-terminal GST; dsDNA, one strand shown. A digest of the protocol: as §1

Assay [12] concerns the target T7, ETV3L (Homo sapiens, UniProt Q6ZN32 1-361).
T7 sequence: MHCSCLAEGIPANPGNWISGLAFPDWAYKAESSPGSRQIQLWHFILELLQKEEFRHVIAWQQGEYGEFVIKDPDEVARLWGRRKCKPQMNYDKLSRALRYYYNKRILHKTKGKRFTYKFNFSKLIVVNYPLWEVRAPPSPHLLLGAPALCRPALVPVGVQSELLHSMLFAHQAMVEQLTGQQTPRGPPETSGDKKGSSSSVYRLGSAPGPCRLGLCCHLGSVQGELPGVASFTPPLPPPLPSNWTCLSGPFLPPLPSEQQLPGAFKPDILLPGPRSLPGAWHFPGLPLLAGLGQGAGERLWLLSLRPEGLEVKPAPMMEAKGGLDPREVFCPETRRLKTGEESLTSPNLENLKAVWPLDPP
The conditions noted are these: protein: recombinant; tags: N-terminal GST; dsDNA, one strand shown. In outline:
as §1

The target of assay [13] is T8, ETS2 (Homo sapiens, UniProt P15036 1-469).
T8 sequence: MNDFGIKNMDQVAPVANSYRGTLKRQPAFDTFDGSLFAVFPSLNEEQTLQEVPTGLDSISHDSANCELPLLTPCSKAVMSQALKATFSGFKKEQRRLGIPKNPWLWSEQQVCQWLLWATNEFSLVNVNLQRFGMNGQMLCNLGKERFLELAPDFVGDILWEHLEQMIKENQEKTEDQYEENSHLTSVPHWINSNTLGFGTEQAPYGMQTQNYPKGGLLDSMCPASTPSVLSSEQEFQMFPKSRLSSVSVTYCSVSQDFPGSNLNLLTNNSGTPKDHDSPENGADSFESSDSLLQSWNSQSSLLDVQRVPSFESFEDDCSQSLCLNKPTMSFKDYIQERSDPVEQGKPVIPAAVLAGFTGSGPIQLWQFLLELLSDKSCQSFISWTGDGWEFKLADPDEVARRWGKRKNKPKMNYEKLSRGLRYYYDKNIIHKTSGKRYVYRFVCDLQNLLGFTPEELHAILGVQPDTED
The conditions noted are these: protein: recombinant; tags: N-terminal GST; dsDNA, one strand shown. A digest of the protocol: as §1

Assay [14] has as its target T9, SPDEF (Homo sapiens, UniProt O95238 1-335).
T9 sequence: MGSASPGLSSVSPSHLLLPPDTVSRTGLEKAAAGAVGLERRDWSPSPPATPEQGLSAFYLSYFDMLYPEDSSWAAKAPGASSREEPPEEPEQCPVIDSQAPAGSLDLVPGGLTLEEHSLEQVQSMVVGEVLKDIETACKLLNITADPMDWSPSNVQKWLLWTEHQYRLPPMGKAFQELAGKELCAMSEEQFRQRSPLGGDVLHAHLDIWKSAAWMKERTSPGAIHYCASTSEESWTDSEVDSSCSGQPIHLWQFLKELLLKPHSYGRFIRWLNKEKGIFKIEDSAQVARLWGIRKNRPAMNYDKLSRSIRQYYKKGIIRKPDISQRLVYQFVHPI
Conditions: protein: recombinant; tags: N-terminal GST; dsDNA, one strand shown. In outline:
as §1

In assay [15] the target is T10, ETV7 (Homo sapiens, UniProt Q9Y603 1-341).
T10 sequence: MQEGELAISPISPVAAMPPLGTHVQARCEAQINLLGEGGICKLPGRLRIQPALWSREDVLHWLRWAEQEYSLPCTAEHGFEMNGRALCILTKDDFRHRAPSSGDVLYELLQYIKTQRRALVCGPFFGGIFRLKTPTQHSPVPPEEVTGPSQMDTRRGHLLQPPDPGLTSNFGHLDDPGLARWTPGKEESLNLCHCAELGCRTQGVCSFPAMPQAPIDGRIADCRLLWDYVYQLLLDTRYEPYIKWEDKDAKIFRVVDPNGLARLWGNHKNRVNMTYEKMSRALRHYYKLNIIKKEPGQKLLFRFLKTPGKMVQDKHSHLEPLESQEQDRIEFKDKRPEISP
Conditions: protein: recombinant; tags: N-terminal GST; dsDNA, one strand shown. A digest of the protocol: as §1

Assay [16] addresses T11, ELF5 (Homo sapiens, UniProt Q9UKW6-2 1-255).
T11 sequence: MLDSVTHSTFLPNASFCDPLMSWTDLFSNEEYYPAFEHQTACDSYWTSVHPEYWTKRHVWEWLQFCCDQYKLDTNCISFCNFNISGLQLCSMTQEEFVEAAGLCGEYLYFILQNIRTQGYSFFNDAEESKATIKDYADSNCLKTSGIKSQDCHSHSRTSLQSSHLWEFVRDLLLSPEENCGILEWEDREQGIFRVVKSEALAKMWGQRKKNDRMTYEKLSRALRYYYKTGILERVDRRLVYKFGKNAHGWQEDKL
The conditions noted are these: protein: recombinant; tags: N-terminal GST; dsDNA, one strand shown. A digest of the protocol:
as §1

For assay [17], the target named is T12, ETV3 (Homo sapiens, UniProt P41162-2 1-143).
T12 sequence: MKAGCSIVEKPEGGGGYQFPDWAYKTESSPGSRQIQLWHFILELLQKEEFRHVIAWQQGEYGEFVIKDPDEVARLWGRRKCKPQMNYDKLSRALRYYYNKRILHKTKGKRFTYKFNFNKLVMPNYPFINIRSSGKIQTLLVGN
The conditions noted are these: protein: recombinant; tags: N-terminal GST; dsDNA, one strand shown. In outline:
as §1

Assay [18] concerns the target ETV6 (Homo sapiens, UniProt P41212 1-452). Conditions: protein: recombinant; tags: N-terminal GST; dsDNA, one strand shown. In outline:
as §1

Sequence of CRX (O43186 whole entry): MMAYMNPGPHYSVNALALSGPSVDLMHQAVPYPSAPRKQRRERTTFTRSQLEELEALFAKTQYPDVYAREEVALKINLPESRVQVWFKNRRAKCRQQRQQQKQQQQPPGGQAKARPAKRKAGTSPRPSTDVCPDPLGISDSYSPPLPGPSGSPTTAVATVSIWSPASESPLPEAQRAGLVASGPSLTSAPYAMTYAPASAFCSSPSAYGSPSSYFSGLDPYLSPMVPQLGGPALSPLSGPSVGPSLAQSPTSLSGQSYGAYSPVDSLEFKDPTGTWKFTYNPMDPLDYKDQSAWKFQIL
Sequence of ELF4 (Q99607 whole entry): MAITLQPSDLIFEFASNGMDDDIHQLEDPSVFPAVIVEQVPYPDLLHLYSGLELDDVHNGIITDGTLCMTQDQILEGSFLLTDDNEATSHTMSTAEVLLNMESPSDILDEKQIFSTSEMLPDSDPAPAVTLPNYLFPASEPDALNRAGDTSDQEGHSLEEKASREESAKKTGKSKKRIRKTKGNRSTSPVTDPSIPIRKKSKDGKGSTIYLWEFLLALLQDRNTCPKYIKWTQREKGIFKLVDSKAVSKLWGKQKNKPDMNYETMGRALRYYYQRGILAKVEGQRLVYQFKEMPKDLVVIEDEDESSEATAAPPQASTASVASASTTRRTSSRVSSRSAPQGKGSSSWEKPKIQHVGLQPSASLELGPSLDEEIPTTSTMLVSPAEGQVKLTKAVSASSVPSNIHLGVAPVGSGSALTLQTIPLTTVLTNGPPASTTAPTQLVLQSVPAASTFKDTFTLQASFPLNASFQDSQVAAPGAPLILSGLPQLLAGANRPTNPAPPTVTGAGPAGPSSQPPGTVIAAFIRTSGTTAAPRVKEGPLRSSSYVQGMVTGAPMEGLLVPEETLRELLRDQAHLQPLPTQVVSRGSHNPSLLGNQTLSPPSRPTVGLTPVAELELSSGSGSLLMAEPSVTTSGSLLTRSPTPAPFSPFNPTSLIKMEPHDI
Sequence of ETV6 (P41212 whole entry): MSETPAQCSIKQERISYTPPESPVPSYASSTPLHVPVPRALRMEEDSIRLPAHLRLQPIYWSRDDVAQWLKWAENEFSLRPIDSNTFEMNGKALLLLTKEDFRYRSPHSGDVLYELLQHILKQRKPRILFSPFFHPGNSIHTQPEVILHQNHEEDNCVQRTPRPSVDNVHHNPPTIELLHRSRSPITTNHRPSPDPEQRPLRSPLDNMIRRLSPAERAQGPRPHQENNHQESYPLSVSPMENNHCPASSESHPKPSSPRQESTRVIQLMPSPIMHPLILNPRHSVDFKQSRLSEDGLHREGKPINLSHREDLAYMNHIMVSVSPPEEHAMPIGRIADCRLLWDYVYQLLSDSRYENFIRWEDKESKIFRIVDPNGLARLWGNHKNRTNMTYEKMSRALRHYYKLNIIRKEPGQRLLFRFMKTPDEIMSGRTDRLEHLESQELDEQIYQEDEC
Sequence of ETV5 (P41161 whole entry): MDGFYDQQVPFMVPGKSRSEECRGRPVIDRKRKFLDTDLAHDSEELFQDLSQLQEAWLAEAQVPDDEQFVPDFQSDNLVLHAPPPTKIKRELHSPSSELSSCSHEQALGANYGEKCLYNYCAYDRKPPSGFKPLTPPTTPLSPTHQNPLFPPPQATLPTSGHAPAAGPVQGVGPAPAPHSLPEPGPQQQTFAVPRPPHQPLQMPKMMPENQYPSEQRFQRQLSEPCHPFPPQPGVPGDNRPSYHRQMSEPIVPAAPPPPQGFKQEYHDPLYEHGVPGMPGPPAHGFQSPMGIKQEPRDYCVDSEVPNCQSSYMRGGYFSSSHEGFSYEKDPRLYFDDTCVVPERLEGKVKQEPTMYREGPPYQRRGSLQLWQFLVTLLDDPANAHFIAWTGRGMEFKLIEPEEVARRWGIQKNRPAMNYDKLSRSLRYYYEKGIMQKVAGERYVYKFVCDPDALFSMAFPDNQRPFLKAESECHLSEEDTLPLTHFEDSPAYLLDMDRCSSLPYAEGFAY
Sequence of HSF1 (Q00613 whole entry): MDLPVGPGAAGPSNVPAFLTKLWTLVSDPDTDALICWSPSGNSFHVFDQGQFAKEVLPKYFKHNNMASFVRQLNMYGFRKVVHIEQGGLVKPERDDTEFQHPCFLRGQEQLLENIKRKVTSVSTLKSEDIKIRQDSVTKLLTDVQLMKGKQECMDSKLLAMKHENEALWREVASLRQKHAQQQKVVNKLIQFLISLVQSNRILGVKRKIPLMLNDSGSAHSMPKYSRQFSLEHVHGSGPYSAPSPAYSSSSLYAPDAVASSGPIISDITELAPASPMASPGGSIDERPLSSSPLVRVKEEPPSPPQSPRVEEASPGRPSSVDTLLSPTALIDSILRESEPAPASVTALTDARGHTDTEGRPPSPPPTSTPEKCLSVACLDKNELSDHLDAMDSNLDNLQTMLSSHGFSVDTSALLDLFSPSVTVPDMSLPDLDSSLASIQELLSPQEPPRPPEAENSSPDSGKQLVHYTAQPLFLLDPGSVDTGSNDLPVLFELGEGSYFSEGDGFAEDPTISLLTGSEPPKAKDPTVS
Sequence of ETV1 (P50549 whole entry): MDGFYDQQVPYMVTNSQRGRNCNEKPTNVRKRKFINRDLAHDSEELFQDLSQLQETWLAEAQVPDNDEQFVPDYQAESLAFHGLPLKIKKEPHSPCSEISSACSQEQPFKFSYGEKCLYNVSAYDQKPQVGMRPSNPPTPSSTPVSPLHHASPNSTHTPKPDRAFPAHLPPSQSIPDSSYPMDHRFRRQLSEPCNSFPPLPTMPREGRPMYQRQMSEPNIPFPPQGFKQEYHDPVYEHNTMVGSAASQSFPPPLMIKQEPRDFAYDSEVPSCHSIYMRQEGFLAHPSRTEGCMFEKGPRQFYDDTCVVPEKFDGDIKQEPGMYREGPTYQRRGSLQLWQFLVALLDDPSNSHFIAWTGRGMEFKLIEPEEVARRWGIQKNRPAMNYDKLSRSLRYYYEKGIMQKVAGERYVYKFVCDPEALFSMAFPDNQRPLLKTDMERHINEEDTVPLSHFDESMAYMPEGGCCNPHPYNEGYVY

In the case of ATCCTT, the binding signal was 1.64 fold enrichment (6-mer frequency, TF over GST control) in assay [1]; 1.67 fold enrichment (6-mer frequency, TF over GST control) in assay [2]; 1.98 fold enrichment (6-mer frequency, TF over GST control) in [3]; 1.74 fold enrichment (6-mer frequency, TF over GST control) in assay [4]; 1.7 fold enrichment (6-mer frequency, TF over GST control) in assay [5]; 1.77 fold enrichment (6-mer frequency, TF over GST control) in [6]. For the same sequence, the binding signal in assay [7] is 1.57 fold enrichment (6-mer frequency, TF over GST control); in assay [8] it was 1.47 fold enrichment (6-mer frequency, TF over GST control); in assay [9], 2.37 fold enrichment (6-mer frequency, TF over GST control); in assay [10], 1.67 fold enrichment (6-mer frequency, TF over GST control); in assay [11], 1.56 fold enrichment (6-mer frequency, TF over GST control); in assay [12] it was 1.58 fold enrichment (6-mer frequency, TF over GST control). The binding signal in [13] is 1.47 fold enrichment (6-mer frequency, TF over GST control); in [14], 2.13 fold enrichment (6-mer frequency, TF over GST control); in assay [15], 1.49 fold enrichment (6-mer frequency, TF over GST control); in assay [16], 2.26 fold enrichment (6-mer frequency, TF over GST control); in assay [17], 1.84 fold enrichment (6-mer frequency, TF over GST control); in assay [18] it was 1.68 fold enrichment (6-mer frequency, TF over GST control).

The values are drawn from PMC7862700, “An all-to-all approach to the identification of sequence-specific readers for epigenetic DNA modifications on cytosine”.
